SW480 rerep: induces DNA re-replication in SW480 colon adenocarcinoma cells | Potency, µM (titrated, usually from 46.1 µM), usual class: activators | actives 1.8% (n = 340,000) | AID 624297 | SW480 DNA re-replication, Hoechst DNA content imaging, 48 h; also: nearly all actives have a fitted effect of over 55% in size
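DNA re-replication was detected as more nuclei of elevated Hoechst intensity after 48 hr exposure to compound (23 nL pinned per well of 250 cells).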
Gal4-VP16 FLuc: inhibits Gal4-VP16 luciferase reporter, ROR gamma counter-screen. Potency, µM (series often up to 53.6 µM), usual class: inhibitors. Drosophila S2 Gal4-VP16 UAS-luciferase, luminescence, 20 h. actives 3.5% (n = 310,000);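 also: Gal4-VP16 expression switched on by copper sulfate through the metallothionein promoter; nearly all actives have a fitted effect of over 50% in size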
ELG1 repair inh: inhibitors of ELG1-dependent DNA repair in HEK293T cells | actives 2.3% (n = 330,000) | HEK293T ELG1-luciferase reporter, luminescence, 16 h; DNA damage induced by 5-fluorouridine | Potency, µM (series often up to 46.1 µM), usual class: inhibitors; also: nearly all actives have a fitted effect of over 55% in size
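HEK293T cells expressing luciferase-tagged ELG1 (2,000/well) received 5-Fluorouridine plus compound or DMSO for 16 hr at 37 °C. Luciferase was read by ONE-Glo luminescence after 30 min at room temperature.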
RORg inh: ROR gamma (mouse) transcription inhibition. P51450. Drosophila S2 Gal4-RORgamma UAS-luciferase reporter, 20 h. Potency, µM (series often up to 53.6 µM), hits mostly inhibitors. actives 5.4% (n = 310,000); also: nearly all actives have a fitted effect of over 60% in size
Target sequence (P51450 whole entry, looked up, the tested form may be a part): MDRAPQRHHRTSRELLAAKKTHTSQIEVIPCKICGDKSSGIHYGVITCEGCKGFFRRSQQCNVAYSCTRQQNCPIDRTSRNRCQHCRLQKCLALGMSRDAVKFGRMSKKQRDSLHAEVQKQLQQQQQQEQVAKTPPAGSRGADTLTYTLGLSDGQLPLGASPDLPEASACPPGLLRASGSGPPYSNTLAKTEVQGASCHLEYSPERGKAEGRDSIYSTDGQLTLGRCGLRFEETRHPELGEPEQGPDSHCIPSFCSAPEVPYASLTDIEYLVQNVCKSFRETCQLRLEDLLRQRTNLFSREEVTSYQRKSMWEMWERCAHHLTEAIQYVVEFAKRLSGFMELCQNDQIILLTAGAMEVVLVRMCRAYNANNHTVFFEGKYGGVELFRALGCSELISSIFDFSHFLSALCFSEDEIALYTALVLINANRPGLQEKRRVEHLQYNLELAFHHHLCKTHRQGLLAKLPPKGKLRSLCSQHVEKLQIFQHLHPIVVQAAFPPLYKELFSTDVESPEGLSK
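ROR gamma transcriptional activity was tracked as Gal4-UAS luciferase output in stably transfected Drosophila Schneider cells, with compound added 1 hr before 700 uM copper sulfate induction and a 20 hr ambient-temperature incubation.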
MCF10A rerep: inducers of DNA re-replication in MCF 10A breast cells; MCF 10A DNA re-replication, Hoechst nuclear intensity, 48 h; Potency, µM (titrated, usually from 46.1 µM), most hits filed as activators; actives 2.9% (n = 350,000); AID 624296; also: nearly all actives have a fitted effect of over 50% in size
Numbers stand for hits; n = inactive; u = inconclusive; x = no result given; ! = repeats disagree; [ ] = another dose, or the depositor's remark. In the library only some 10% were active in any assay of this set; here they are far more common. Calls follow the shape of the dose curve; as a rule, active = well fitted curve in the direction sought with a large enough effect; inconclusive = small, poorly fitted or top-dose-only effect, or another doubt; inactive = no such curve, though single readings can be large; an effect the other way counts as inactive or inconclusive.

SMILES	SW480 rerep	Gal4-VP16 FLuc	ELG1 repair inh	RORg inh	MCF10A rerep
NC(=O)c1sc(-c2ccsc2)cc1NS(=O)(=O)c1ccc(C(F)(F)F)cc1	n	n	18µM	n	u
CSC1=NC(C(Cl)(Cl)Cl)N=C(c2ccc(C)cc2)N1 (stereo unspecified)	u	n	u	u	1.8µM
COC(=O)CSc1nccc(C)n1	n	n	u	n	n
Cn1c(=O)oc2cc(S(=O)(=O)N3CCCC(C(=O)NC4CCCc5ccccc54)C3)ccc21 (stereo unspecified)	n	0.1µM	2.9µM	u	n
Cc1ccc(-c2nc(CS(=O)CC(=O)NCc3ccccc3)c(C)o2)cc1 (stereo unspecified)	n	n	n	u	n
CCc1nc(N2CCN(C(=O)c3ccco3)CC2)c2oc3ccccc3c2n1	12µM	n	u	n	u
CCOC(=O)CSc1nc2cc(C(F)(F)F)cnc2n1C	n	n	n	n	n
Cc1ccc(NC(=O)CCNC(=O)c2ccc(Cl)cc2)nc1	n	n	u	n	n
Cc1ccc(C(=O)CSc2nc3cc(S(=O)(=O)N4CCOCC4)ccc3o2)cc1	n	n	n	n[10 µM]	n
COc1ccc(/C=N/NC2=NS(=O)(=O)c3ccccc32)cc1OC	n	n	n	n	n
Cc1ccc(NC(=O)c2ccc(F)c(S(=O)(=O)N3CCOCC3)c2)cc1F	n	n	n	u	n
Cc1nn(CC(=O)N(C)Cc2ccccc2)c(=O)c2cccn12	n	n	u	n	n
COc1ccc(C2CC(=O)C3=C(C2)Nc2ccccc2N(C(=O)CCC(=O)O)C3c2ccc(F)cc2)cc1 (stereo unspecified)	u	n	n	n	n
Cc1ccc2c(c1)c1c3n2CCN(C(=O)CCl)C3CCC1 (stereo unspecified)	u	11.2µM	n	2.51µM	u
Cc1ccc2oc(C(=O)N(Cc3nccn3C)C(C)C)c(C)c2c1	n	n	n	u	n
Cc1ccc(NC(=S)N(CCN2CCCCC2)Cc2ccco2)cc1Cl	n	u	n	14µM	u
C/C(=N\NC(=S)Nc1ccc(C)c(C)c1)c1ccc(N2CCOCC2)cc1	n	u	23µM	14µM	u
CCN(CC)c1ccc(/C=N\NC(=O)c2cccc3cc[nH]c23)cc1	23.1µM	17.8µM	u	7.08µM	14.6µM
CN(C)S(=O)(=O)c1cccc(N=c2scc(-c3ccc4c(c3)NC(=O)CO4)n2CC2CCCO2)c1 (stereo unspecified)	n	u	23µM	n	n
O=C(Nc1ccon1)c1ccc(N2CCCCC2)c([N+](=O)[O-])c1	n	n	u	n	n
Cc1ccc2cc(CN(CCN(C)C)C(=S)Nc3ccccc3)c(=O)[nH]c2c1C	u	n	9.2µM	n	n
O=c1c2ccc(Cl)cc2[nH]c(=S)n1Cc1cccnc1	n	u	n	5µM	n
O=C1CN2CCC1C/C2=C\c1ccnc2c(Cl)cccc12 (stereo unspecified)	n	n	10.3µM	n	n
C/C(=N\NC(=O)c1ccc2ccccc2c1)c1cccs1	n	u	u	u	n
COc1ccc(CNCC(O)(c2ccccc2)c2ccccc2)cc1	n	u	n	n	n
SMILES	SW480 rerep	Gal4-VP16 FLuc	ELG1 repair inh	RORg inh	MCF10A rerep
O=C(NCCCN1CCCC1=O)Nc1ccccc1F	n	n	u	n	n
O=C(/C=C\Nc1ccccc1Br)c1ccc2c(c1)OCO2	n	u	u	5.01µM	n
Oc1ccc(Cl)cc1/C=C/c1ccc2cccc(O)c2n1	21µM	4.5µM	n	3.2µM	u
Cc1ccc(S(=O)(=O)N2CCC(C(=O)N3CCCC(C(F)(F)F)C3)CC2)cc1C (stereo unspecified)	n	x	n	x	n
CCOc1ccc(-n2cc(C(=O)NCCOC)c3cc(OC)c(OC)cc3c2=O)cc1	n	n	n	n	n
COc1ccccc1Cn1c(=S)[nH]c2cc(C(=O)N3CCC(C(N)=O)CC3)ccc2c1=O	n	n	n	n	n
O=C(NCC1CCCO1)C1CCN(C2CCN(CCCC3CCCC3)CC2)CC1 (stereo unspecified)	u	n	n	n	16µM
CCO[C@H]1OC(C(=O)NCc2nc3ccccc3[nH]2)=C[C@@H](C2CC2)[C@@H]1CCCO	3.3µM	n	n	n	3.7µM
Cc1ccnc(NS(=O)(=O)c2ccc(NC(=O)c3cc(=O)c4ccccc4o3)cc2)n1	n	n	n	n	n
O=C1OCCC1Sc1nc2cc(Cl)ccc2n1Cc1ccccc1 (stereo unspecified)	n	u	n	13µM	n
CCn1c(C)cs/c1=N\C(=S)Nc1ccccc1C	x	5.6µM	n	2.2µM	n
CC(C)Cn1c(SCC(=O)N2CCCc3ccccc32)nc2ccccc2c1=O	u	n	u	n	20.6µM
CN(C(=O)c1ccccc1C(=O)OCC(=O)Nc1ccccc1)c1ccccc1	n	x	u	x	n
COc1ccc(-c2cn3c4c(sc3n2)CCCC4)cc1	n	10µM	u	11.2µM	n
C#CCOC(=O)c1ccccc1C(=O)n1nnc2ccccc21	u	u	n	17.8µM	n
CC(C)(C)c1cc(NC(=O)Nc2ccc(Cl)cc2Cl)no1	n	n	n	n	18.4µM
Cc1ccc2nc(N(CCCN(C)C)C(=O)c3ccc(S(=O)(=O)N4CCc5ccccc5C4)cc3)sc2c1	u	13µM	n	10µM	5.2µM
CC(O)CNc1nc2c(c(=O)n(C)c(=O)n2C)n1C/C=C/c1ccccc1 (stereo unspecified)	n	u	23µM	u	n
O=C(Nc1nccs1)c1sc2ccccc2c1Cl	n[9.22 µM]	5µM	u	2.2µM	u
O=C(CN1CCN(Cc2ccc3c(c2)OCO3)CC1)NCC(F)(F)F	n	n	n	n	n
CCc1ccc(Oc2ncnc(N)c2[N+](=O)[O-])cc1	n	u	n	n	n
COc1ccccc1Nc1nc(N)nc(CSC(=S)N2CCC(C)CC2)n1	n	5µM	n	0.13µM	n
COc1cc(O)c2c(c1)oc(=O)c1c3cc(O)c(O)cc3oc21	x	u	x	13µM!	x
Cc1ccc(S(=O)(=O)N(C)CC(=O)OCC(=O)NC(c2ccccc2)c2ccccc2)cc1	n	n	n	n	n
O=C(NCCN1CCCCC1)c1cc(Cl)ccc1Cl	n	n	n	n	n
CCN(CC)C(=O)CSc1nc(N)c(C#N)c(-c2cccs2)c1C#N	n	n	u	n	n
COc1cc(-c2nnc(SCC(=O)c3ccc(C)cc3)o2)cc(OC)c1OC	u	n[0.365 µM]	u	n	n
